The full list was thinned out, with the strongest signals kept by preference.

The source of these data is the supplement of paper PMC8728848.

What all share (assay): glycan array binding signal (z-score within array); higher = stronger binding
Conditions in all cases: glycan notation: IUPAC condensed, linker removed

One assay relates to Gal(a1-6)Glc. In short, it runs like this:
(§1)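 Glycan array data were curated from 3228 arrays in the Consortium for Functional Glycomics database and kept only where the protein sequence was available. Glycan names were converted to IUPAC-condensed notation, and columns mapping to the same glycan were averaged. The binding signal is a within-array Z-score, averaged across arrays of the same protein sequence at different concentrations or buffers and across linkers. Negative Z-scores can be read as non-binding.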

Assay [1] relates to Gal(b1-3)GalNAc(b1-4)Gal(b1-4)Glc. In short, it runs like this:
as §1

The test system of another assay is Gal(b1-2)Gal. The method in brief: as §1
The test system of assay [2] is Gal(b1-3)GalNAc(a1-3)[Fuc(a1-2)]Gal(b1-4)Glc. The method in brief:
as §1

The subject of assay [3] is Gal(b1-3)GalNAc(a1-3)[Fuc(a1-2)]Gal(b1-4)GlcNAc. The method in brief: as §1
Another assay relates to Gal(b1-3)GalNAc. In short, it runs like this:
as §1

Assay [4] relates to Gal(b1-3)GalNAc(b1-3)Gal(a1-4)Gal(b1-4)Glc. The method in brief:
as §1

A further assay concerns Gal(b1-3)GalNAc(b1-3)Gal. In short, it runs like this:
as §1

Assay [5] relates to Gal(b1-3)GalNAc(b1-4)[Neu5Gc(a2-3)]Gal(b1-4)Glc. In short, it runs like this: as §1

For the substance Wza (Escherichia coli), P0A930, the “glycan array binding signal (z-score)” value with Gal(a1-6)Glc was found to be 3.12.

Consider “AgI/II Vhelical-GFP (Streptococcus mutans)”, for which the “glycan array binding signal (z-score)” value was -0.194 in the assay on Gal(a1-6)Glc and -0.139 in assay [1]. Take BambL (Burhholderia ambifaria), Q0B4G1: the “glycan array binding signal (z-score)” value is -0.304 with Gal(b1-2)Gal and -0.278 in assay [2]. For the substance LcI (Legionella pneumophila), in the assay on Gal(b1-2)Gal, the “glycan array binding signal (z-score)” value is 4.02. With “SpGH101 (Streptococcus pneumoniae), Q8DR60”, the “glycan array binding signal (z-score)” value in assay [3] is 1.71; in [2], 2.88; in the assay on Gal(b1-3)GalNAc, 8.17. As to Actinohivin (Actinomycete K97), the “glycan array binding signal (z-score)” value in assay [3] is -0.176.

With GspB (Streptococcus gordonii), Q939N5, in [4], the “glycan array binding signal (z-score)” value was found to be 3.02. In the case of Epa22, the “glycan array binding signal (z-score)” value in the assay with Gal(b1-3)GalNAc(b1-3)Gal was 2.8; in [1] it was 2.6; in the assay with Gal(b1-3)GalNAc, 1.46.

In the case of MIC3-MAR1b (Eimeria tenella), B6VCV4, the “glycan array binding signal (z-score)” value in assay [5] was -0.47.
